Shown are actives, neighbours in structure and some others; about 2.5% of the full set was active somewhere.
Casp6 inh: human caspase-6 inhibitors, primary screen, biochemical, VEID-R110 fluorescence, single point, set 2; AID 686996, 2013; 350,000 compounds, 0.53% hits; purified caspase-6, Z-VEID-R110 cleavage fluorescence; inhibition, % at 12.5 µM;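 active = mean inhibition across replicates at least about 35%, with every replicate also reaching that limit, limit read from the data; inconclusive = only one of the two criteria met; inactive = neither criterion met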;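 note: 0% = median of neutral control wells and 100% = no fluorescence left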
NSD2 HMT inh: NSD2 histone methyltransferase inhibitors, primary screen, biochemical, AlphaScreen, single concentration, set 2; Histone-lysine N-methyltransferase NSD2 (Homo sapiens), O96028; NSD2 peptide methylation, 120 min; inhibition, % at 12.5 µM; 310,000 compounds, 0.54% hits; in the data active = inhibition above about 50%
RAD52 anneal inh: RAD52 DNA annealing inhibitors, primary screen, biochemical, FRET, single point, set 2. DNA repair protein RAD52 homolog (Homo sapiens), P43351. recombinant RAD52 DNA annealing, FRET fluorescence. inhibition, % at 18.7 µM. 360,000 compounds, 0.46% hits. AID 651710, 2012;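 active = every replicate showing at least 50% inhibition; inconclusive = mean inhibition at least 50% but not in every replicate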
Target sequence (P43351 whole entry, looked up): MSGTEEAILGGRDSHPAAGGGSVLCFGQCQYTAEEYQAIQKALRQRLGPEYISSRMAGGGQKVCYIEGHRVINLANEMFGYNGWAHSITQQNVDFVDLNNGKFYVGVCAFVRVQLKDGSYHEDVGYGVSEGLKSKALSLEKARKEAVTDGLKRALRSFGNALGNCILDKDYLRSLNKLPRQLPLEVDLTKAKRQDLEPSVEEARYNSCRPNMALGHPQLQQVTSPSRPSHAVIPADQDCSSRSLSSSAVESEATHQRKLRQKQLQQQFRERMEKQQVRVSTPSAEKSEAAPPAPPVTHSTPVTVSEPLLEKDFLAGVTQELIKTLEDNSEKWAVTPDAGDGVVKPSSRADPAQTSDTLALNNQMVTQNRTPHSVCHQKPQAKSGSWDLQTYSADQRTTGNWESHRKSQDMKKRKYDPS
MLL AF4-AF9 inh: inhibitors of AF4 peptide binding to AF9, primary screen, biochemical, AlphaScreen, biotin-AF4 peptide, FLAG-AF9, single point | Protein AF-9 (Homo sapiens), P42568 | inhibition, % at 10 µM | 350,000 compounds, 0.47% hits | AID 651704, 2012;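 active = every replicate reaching a set inhibition limit, whatever the replicate mean, cut at about 25% in these data; inconclusive = mean inhibition reaches that limit but some replicates miss it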;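 note: 0% = plate neutral control median and 100% = total signal loss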
rRNA inh HTS: reduced GFP signal of wild-type E. coli, primary screen, bacterial rRNA inhibitor project, GFP/RFP fluorescence, OD600, single point; E. coli WT GFP vs humanized-ribosome RFP mutants, 24 h; active compounds read low; DMSO median 0, no signal -100; AID 720706, 2013; GFP signal change (wild-type ribosome), % (test concentration not listed); 350,000 compounds, 1.6% hits;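 active = significant combined selectivity score with lowered wild-type GFP, culture density cut under 30%, mutant RFP and density less affected; inactive = any of these conditions unmet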
Alpha interfer: AlphaScreen signal interference counter-screen, dose response, artefact control, biochemical, cherry-picked samples, luminescence | shares compounds with MLL AF4-AF9 inh | AC50, µM (highest dose often 12 µM), without a hit: at the top dose activity change, negative = inhibition | 530 compounds, 45% hits | AID 720494, 2013; cut-off not given, nearly all actives have AC50 up to about 14 µM
Numbers without * were called inactive.

Screening C[C@@H]1CN([C@@H](C)CO)C(=O)c2cc(-c3cccnc3)cnc2O[C@H]1CN(C)C(=O)Nc1ccccc1 returned Casp6 inh 0.4, RAD52 anneal inh -5.7, MLL AF4-AF9 inh -2.5 and rRNA inh HTS 0.0.
For Cc1ccc(S(=O)(=O)N(C)C[C@H]2Oc3c(NC(=O)c4cc(C)nn4C)cccc3C(=O)N([C@H](C)CO)C[C@@H]2C)cc1 the results were rRNA inh HTS 0.4.
COCC(=O)N1CC2(C1)CN(Cc1ccccn1)[C@@H](CO)c1[nH]c3cc(OC)ccc3c12 was read as Casp6 inh -5.3, RAD52 anneal inh -98.1, MLL AF4-AF9 inh -1.8 and rRNA inh HTS 3.3.
`COc1ccc(-c2cncnc2N)cc1OC` gave Casp6 inh 1.8, NSD2 HMT inh -6.3, RAD52 anneal inh -8.3, MLL AF4-AF9 inh -0.1 and rRNA inh HTS -5.2.
Screening Cc1ncc(CO)c(/C=N/NC(=S)Nc2ccc(Cl)c(Cl)c2)c1O returned Casp6 inh 4.7, RAD52 anneal inh -3.2, MLL AF4-AF9 inh 29.6*, rRNA inh HTS -54.5 and Alpha interfer 13µM*.
C[C@@H]1CCCCO[C@H](CN(C)Cc2ccc(C(=O)O)cc2)[C@H](C)CN([C@H](C)CO)C(=O)c2cc(NS(=O)(=O)c3cn(C)cn3)ccc2O1 was read as rRNA inh HTS -0.5.
`COc1ccccc1C(NC(=O)C1CCN(CCOc2ccc3ccccc3c2)CC1)c1ccccn1` (centres undefined) gave Casp6 inh -1.2, NSD2 HMT inh 0.7, RAD52 anneal inh -42.6, MLL AF4-AF9 inh 3.8 and rRNA inh HTS -47.5.
Screening NC1=NC[C@H](Cc2ccc(O)cc2)N1CCc1cccc2ccccc12 returned Casp6 inh 29.6, RAD52 anneal inh 4.6, MLL AF4-AF9 inh 32.1*, rRNA inh HTS -16.3 and Alpha interfer -29.2%.
CCN(CC)c1ccc(N=Cc2cc(Br)ccc2O)cc1 was read as Casp6 inh -7.8, NSD2 HMT inh -1.7, RAD52 anneal inh 9.6, MLL AF4-AF9 inh 46.0*, rRNA inh HTS -1.1 and Alpha interfer -2.2%.
For Cc1c(C(=O)NCC(c2ccco2)N(C)C)oc2c(Cl)cccc12 (centres undefined) the results were Casp6 inh -1.7, NSD2 HMT inh 12.7, RAD52 anneal inh -21.7, MLL AF4-AF9 inh inconclusive, rRNA inh HTS -7.9 and Alpha interfer -22.4%.
For CC(C)(O)c1[nH]c2ccc(C#N)cc2c1C(C)(C)O the results were Casp6 inh -2.4, RAD52 anneal inh -10.4, MLL AF4-AF9 inh 45.7* and rRNA inh HTS -4.1.
Screening CC(C)NC(=O)N(C)C[C@H]1Oc2ccc(NS(C)(=O)=O)cc2CC(=O)N(C)C[C@H]1C returned rRNA inh HTS 0.2.
Cc1cc(/C=N/n2c(COc3ccccc3C)nc3ccccc3c2=O)c(O)c([N+](=O)[O-])c1 was read as Casp6 inh -1.5, NSD2 HMT inh 10.6, RAD52 anneal inh -2.9, MLL AF4-AF9 inh 31.9*, rRNA inh HTS 1.3 and Alpha interfer 3.5%.
Screening C[C@@H]1CN([C@H](C)CO)C(=O)c2cc(N(C)C)ccc2O[C@@H](C)CCCCO[C@@H]1CN(C)C(=O)c1ccccc1 returned Casp6 inh -0.6, RAD52 anneal inh -28.6, MLL AF4-AF9 inh 9.0 and rRNA inh HTS 4.6.
COc1ccccc1CNC(=O)COC(=O)c1ccc([N+](=O)[O-])o1 was read as Casp6 inh 35.3*, NSD2 HMT inh 0.0, RAD52 anneal inh -15.4, MLL AF4-AF9 inh -1.2 and rRNA inh HTS 3.6.
For CN1\C(=C/C=C/C=C/C=[N+](C)C)C(C)(C)c2ccccc21 the results were Casp6 inh -3.4, RAD52 anneal inh -91.8, MLL AF4-AF9 inh 40.8*, rRNA inh HTS 10.5 and Alpha interfer 9.84µM*.
Screening C[C@@H]1CN([C@@H](C)CO)C(=O)c2cccc(NC(=O)C3CC3)c2O[C@@H]1CN(C)Cc1ccncc1 returned Casp6 inh 1.2, RAD52 anneal inh 12.9, MLL AF4-AF9 inh 0.4 and rRNA inh HTS 2.9.

Source: PubChem
